# An excerpt weighted towards active compounds, which were near 3.2% of everything screened.
# IL2 activator = qHTS of IL-2 Activators; IL-2 activation reporter assay, cell-based qHTS; stimulated with anti-CD3/CD4/CD28 beads; in transgenic mouse T cells; activation, % (series mostly up to about 46 µM); 360,000 compounds, 0.065% hits; AID 652025, 2013; in the data active means activation above about 50%; inconclusive means mostly about 30% to 49%; further: 0% is about no effect
#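 Using fluorescent plate cytometry, EGFP and DsRed are detected in transgenic mouse T cells stimulated 18 h at 37 degrees C with antibody-coated beads after 60 min compound pretreatment.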
# Nrf2 activator = qHTS of Nrf2 Activators | AREc32 ARE-luciferase reporter (MCF7-derived line), luminescence, 24 h | Potency, µM (titrated, usually from 46.1 µM), for inactives: top-dose activation, actives largely listed as activators | 410,000 compounds, 0.31% hits; further: potency means the concentration at half of the fitted maximal effect; % of control where 0% means no effect; nearly all actives have a fitted effect of over 65% in size
#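 Nrf2 activation is followed as ARE-luciferase induction in the AREc32 line after one day of compound treatment; luminescence is read with Steady-Glo.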
# A549 tox = Nrf2 qHTS screen for inhibitors: counterscreen for cytotoxicity. Potency, µM (top dose mostly 46 µM), inactives show at the top dose activity change, negative = cytotoxicity, actives largely listed as inhibitors. A549 ARE-Fluc cells, CellTiter-Fluor viability, 18-24 h. 390,000 compounds, 0.16% hits. AID 504648, 2011; further: potency means the concentration at half of the fitted maximal effect; on the % scale 0 is the no-effect control and ±100 the full control effect
#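 A549 ARE-Fluc cells in 5% FBS OPTI-MEM, 5000 cells/well, rested 2 h then exposed to compounds in concentration-response for 18-24 h at 37 °C. Viability by CellTiter-Fluor fluorescence (Ex 405/Em 525) after 30 min; luciferase luminescence (BugLite, 15 min, RT) read afterwards.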
# p53 reactivation = qHTS assay for re-activators of p53 using a Luc reporter. Potency, µM (doses to about 92.2 µM), inactives show at the highest dose activity change, positive = activation, most hits filed as activators. H1299 p53-A138V BP100-luciferase reporter, luminescence, 24 h. 320,000 compounds, 0.063% hits; further: potency means the concentration at half of the fitted maximal effect; % of control where 0% means no effect; nearly all actives have a fitted effect of over 45% in size
#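 H1299 (p53-null), stable ts p53-A138V + BP100-Luc; 1000 cells/well, Opti-MEM/10% FBS; cpd 4 pt, 1:5; 24 h, 37 deg C, 5% CO2; detection reagent 10 min RT; luminescence.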
# BRCA1 expr up = qHTS Assay to Identify Small Molecule Activators of BRCA1 Expression | MCF7-BRCA1-FFLuc reporter, luminescence, 48 h; response scale: scaled: vehicle 0%, 10 µM genistein 100% | Potency, µM (titrated, usually from 46.1 µM), for the others: top-dose activation, actives largely listed as activators | 380,000 compounds, 1.1% hits; further: potency means the concentration at half of the fitted maximal effect; nearly all actives have a fitted effect of over 80% in size
#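 Cells: MCF7-BRCA1-FFLuc, 2000/well. Exposure: 48 h, 37 °C, 5% CO2. Read: luminescence, 15 min post-substrate. Controls: genistein 10 microM (maximal activation), DMSO (neutral).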
# Nrf2 inh = Nrf2 qHTS screen for inhibitors | A549 ARE-Fluc reporter, luciferase luminescence, 18-24 h | Potency, µM (series often up to 46 µM), for the others: at the top dose activity change, negative = inhibition, usual class: inhibitors | 360,000 compounds, 2.1% hits; further: potency means the concentration at half of the fitted maximal effect; on the % scale 0 is the no-effect control and ±100 the full control effect; nearly all actives have a fitted effect of over 60% in size
#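 Quantitative HTS in A549 cells stably bearing an antioxidant response element-firefly luciferase construct. Inhibition of Nrf2-driven transcription was scored by luminescence after 18-24 h of compound exposure at 37 °C.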
# * marks the source's active call; other numbers are inactive results; ? = inconclusive; . = no result given; [ ] = dose if it differs, or a comment. Unless noted, the call rests on the fitted dose curve; in most records, active means well fitted curve in the direction sought with a large enough effect; inconclusive means small, poorly fitted or top-dose-only effect, or another doubt; inactive means no such curve, though single readings can be large; an effect the other way counts as inactive or inconclusive.
SMILES,IL2 activator,Nrf2 activator,A549 tox,p53 reactivation,BRCA1 expr up,Nrf2 inh
COc1ccc(C2SCC(=O)N2CCc2ccc(OC)c(OC)c2)cc1 (configuration not stated),-1,0%,-14%,-5%,-19%,23µM*
CCCN1C(C(=O)c2ccccc2)=C(OC(=O)c2ccc(F)cc2)c2ccccc2S1(=O)=O,.,-1%,?,.,.,?
CC1CCN(S(=O)(=O)c2ccc(C(=O)Nc3nnc(-c4ccco4)o3)cc2)CC1,2,-1%,0%,-12%,-84%,8.2µM*
COc1cc(Br)c(CC(=O)NO)cc1OC,.,.,.,.,14%,.
O=[N+]([O-])c1cccc(/C=N/Nc2nccnc2Cl)c1,-1,?,-10%,13%,7.9µM*,?
Cc1ccc(Nc2cc(C)nn2-c2nc(C)cc(C)n2)cc1,-3,2%,-3%,-5%,-41%,?
Cc1ccc(Sc2c(C#N)c(-c3ccccc3)nn2C)cc1,-1,0%,-28%[1.84 µM],0%,-81%,5.8µM*
O=C1CC(N2CCN(C/C=C/c3ccccc3)CC2)C(=O)N1CCc1ccccc1 (configuration not stated),-4,5%,1%,13%,-66%,9.2µM*
OCCCCC#Cc1c(-c2ccsc2)sc2ccccc12,0,?,-3%,5%,-17%,0%
Cc1ccc(N(C(=O)CNC(=O)c2ccco2)C(C(=O)NC2CCCCC2)c2cccnc2)cc1C (configuration not stated),0,0%,-2%,1%,-9%,-4%
Cc1sc(NC(=O)CN2CCOCC2)nc1-c1ccc2c(c1)CCN2S(=O)(=O)c1ccccc1,0,4%,-13%,-2%,-84%,2.6µM*
N/C(=N\OC(=O)COc1ccc(Cl)cc1Cl)c1ccncc1,0,4%,5%,3%,1.1µM*,?
CC1CN(c2nc3c(c(=O)n(Cc4ccc(Cl)c(Cl)c4)c(=O)n3C)n2C)CC(C)O1 (configuration not stated),-2,0%,?,5%,-64%,23µM*
O=C(Nc1nccs1)c1ccc(Br)o1,-2,7%,-3%,?,?,?
CCOC(=O)c1ccc(NC(=O)c2ccc(CN3CCc4ccccc4C3)cc2)cc1,0,0%,?,.,-62%,23µM*
Brc1ccc(-c2noc(CCc3ccccc3)n2)cc1,0,4%,?,.,53%,?
O=C(c1nc2ccccc2[nH]1)c1ccccc1[N+](=O)[O-],0,3%,-11%,?,11µM*,-10%
COc1ccc2c(c1)c1c(c(=O)n(Cc3ccccc3)c(=O)n1Cc1ccccc1)n2C,.,0%,-2%,.,13%,8%
Cc1ccc(C)c(NC(=S)N2CCN(c3cccc(C(F)(F)F)c3)CC2)c1,-3,0%,1%,-1%,-2%,-15%
O=C(NC(Nc1ncc(S(=O)(=O)c2ccc([N+](=O)[O-])cc2)s1)(C(F)(F)F)C(F)(F)F)c1ccc(Cl)cc1,-1,?,?,-2%,-86%,5.8µM*
O=C(CSc1nc2ccccc2nc1Cc1ccccc1)Nc1ccc2c(c1)OCO2,.,-1%,-6%,.,.,.
Nc1nonc1N/N=C/c1c(O)ccc2ccccc12,1,7.9µM*,7%,-3%,-43%,23%
CC(C)CCn1c(=O)c2sccc2n2c(CCCC(=O)Nc3ccc(F)c(Cl)c3)nnc12,.,0%,-14%,.,.,-18%
CCOc1ccc(-n2c(SCC(=O)N3CCc4ccccc43)nc3c([nH]c4ccccc43)c2=O)cc1,.,-1%,9%,.,1%,.
